Nrf2 inh: Nrf2 qHTS screen for inhibitors; A549 ARE-Fluc reporter, luciferase luminescence, 18-24 h; Potency, µM (top dose mostly 46 µM), for inactives: top-dose activity change, negative = inhibition, hits mostly inhibitors; hit rate 2.1% among 360,000; note: % is set by controls: 0 for no effect and ±100 for the full control effect; nearly all actives have a fitted effect of over 60% in size
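Quantitative HTS in A549 cells stably bearing an antioxidant response element-firefly luciferase construct. Inhibition of Nrf2-driven transcription was scored by luminescence after 18-24 h of compound exposure at 37 °C.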
TrxR1 substrate: qHTS Assay for Substrates of Mammalian Selenoprotein Thioredoxin Reductase 1 (TrxR1): qHTS; Thioredoxin reductase 1, cytoplasmic (Rattus norvegicus), O89049; purified TrxR1 substrate turnover, NADPH consumption readout; Potency, µM (titrated, usually from 114 µM), for inactives: top-dose activity change, negative = substrate turnover; hit rate 0.01% among 390,000; note: % is set by controls: 0 for no effect and ±100 for the full control effect; nearly all actives have a fitted effect of over 50% in size
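Rat TrxR1, dispensed at 90 nM, was prereduced with 400 uM NADPH (final) for 5 min at ~22 deg C, then incubated with compound 15 min before 400 uM selenite. A first-read NADPH fluorescence drop versus no-compound background flagged substrates.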
A549 tox: Nrf2 qHTS screen for inhibitors: counterscreen for cytotoxicity. A549 ARE-Fluc cells, CellTiter-Fluor viability, 18-24 h. hit rate 0.16% among 390,000. Potency, µM (top dose mostly 46 µM), for the others: at the top dose activity change, negative = cytotoxicity, most hits filed as inhibitors; note: % is set by controls: 0 for no effect and ±100 for the full control effect
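A549 ARE-Fluc cells in 5% FBS OPTI-MEM, 5000 cells/well, rested 2 h then exposed to compounds in concentration-response for 18-24 h at 37 °C. Viability by CellTiter-Fluor fluorescence (Ex 405/Em 525) after 30 min; luciferase luminescence (BugLite, 15 min, RT) read afterwards.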
Nrf2 activator: qHTS of Nrf2 Activators | AREc32 ARE-luciferase reporter (MCF7-derived line), luminescence, 24 h | Potency, µM (highest dose often 46.1 µM), without a hit: at the highest dose activation, actives largely listed as activators | hit rate 0.31% among 410,000 | AID 624171, 2012; note: % of control where 0% means no effect; nearly all actives have a fitted effect of over 65% in size
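For detection, Steady-Glo was added and plates sat 30 min at RT; before that, AREc32_Fluc cells grown overnight in OPTI-MEM/5% FBS had been treated with 23 nL compound for 24 hr at 37 deg C.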
GALK inhibitor: qHTS Assay for Inhibitors of Human Galactokinase (GALK). P51570. Purified GALK, Kinase-Glo residual ATP luminescence. Potency, µM (doses to about 57.5 µM), for the others: at the highest dose activity change, negative = inhibition, hits mostly inhibitors. hit rate 0.007% among 270,000; note: % is set by controls: 0 for no effect and ±100 for the full control effect
Target sequence (P51570 whole entry, looked up): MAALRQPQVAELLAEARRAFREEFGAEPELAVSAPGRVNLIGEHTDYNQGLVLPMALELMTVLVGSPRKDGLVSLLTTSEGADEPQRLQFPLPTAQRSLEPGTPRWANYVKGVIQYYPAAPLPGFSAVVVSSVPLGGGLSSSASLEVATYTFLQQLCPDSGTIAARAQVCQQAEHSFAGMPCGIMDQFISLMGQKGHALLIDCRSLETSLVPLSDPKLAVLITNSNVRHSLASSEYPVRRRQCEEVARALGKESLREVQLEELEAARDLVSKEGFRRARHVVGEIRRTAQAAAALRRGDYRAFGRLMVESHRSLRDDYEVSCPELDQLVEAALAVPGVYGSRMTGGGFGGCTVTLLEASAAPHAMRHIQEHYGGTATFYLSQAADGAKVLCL
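Human GALK (5 nM) with 35 uM ATP and 100 uM galactose in 20 mM HEPES pH 8.0, 5 mM MgCl2, 60 mM NaCl, 1 mM DTT, 0.01% BSA. After 1 h at room temperature, leftover ATP was read by Kinase-Glo Plus luminescence.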
rTrxR1 inhibitor: qHTS Assay for Inhibitors of Mammalian Selenoprotein Thioredoxin Reductase 1 (TrxR1): qHTS. hit rate 1% among 390,000. Potency, µM (titrated, usually from 114 µM), for the others: at the top dose activity change, negative = inhibition, actives largely listed as inhibitors. Thioredoxin reductase 1, cytoplasmic (Rattus norvegicus), O89049. recombinant rTrxR1, NADPH fluorescence consumption, selenite substrate. AID 588453, 2011; note: % is set by controls: 0 for no effect and ±100 for the full control effect; nearly all actives have a fitted effect of over 65% in size
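Rat TrxR1 (90 nM in the dispensed reagent) was pre-reduced with 400 uM NADPH for 5 min at room temperature, then incubated with compound for 15 min. After 400 uM selenite was added, NADPH fluorescence (Ex 340/Em 450 nm) was followed for 8 min.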
Numbers without * were called inactive; ? = inconclusive; . = not tested or not shown; ! = not active in a repeat; [ ] = remark or other dose. Compounds with a hit are over-represented: about 3% of the library has one in this group of screens. Calls come from the whole dose curve; as a rule, active = well fitted curve in the direction sought with a large enough effect; inconclusive = small, poorly fitted or top-dose-only effect, or another doubt; inactive = no such curve, though single readings can be large; an effect the other way counts as inactive or inconclusive. Potency is the fitted concentration of half-maximal effect.

SMILES	Nrf2 inh	TrxR1 substrate	A549 tox	Nrf2 activator	GALK inhibitor	rTrxR1 inhibitor
Cc1ccc(NC(=O)CC(C)S(=O)(=O)c2ccc3c(c2)NC(=O)CO3)c(C)c1 (centres undefined)	21%	0%	1%	0%	.	12%
CC1CCc2c(sc(NC(=O)CSc3ncn[nH]3)c2C#N)C1 (centres undefined)	7.3µM*	-8%	-10%	-3%	3%	-11%
CC(C)CCOc1ccc(C2N=C(N)Nc3nc4ccccc4n32)cc1 (centres undefined)	3%	-7%	6%	-1%	.	3%
O=C(O)c1cccc(NS(=O)(=O)c2ccc(Cl)c(C(=O)Nc3cccc([N+](=O)[O-])c3)c2)c1	4%	-16%[57.1 µM]	0%	0%	.	15%[57.1 µM]
Cc1nnc(SCC2=C(C(=O)O)N3C(=O)C(NC(=O)COc4ccccc4)C3SC2)s1 (centres undefined)	11%	0%[57.1 µM]	4%	8%	.	7.9µM*
OCC1O[C@H]([S-])[C@H](O)[C@@H](O)[C@@H]1O.[Au+] (some centres undefined)	.	13%[57.1 µM]	.	.	.	0.25µM*
CN(C)C(=O)COc1ccccc1C(=O)OCC(=O)Nc1ccc(Oc2ccc(Br)cc2)cc1	.	7%	.	.	.	21%
Cc1cccc(-c2noc(CCCC(=O)Nc3cccnc3)n2)c1	?	4%	-4%	-1%	0%	10%
Cc1ccc(OCC(=O)Nc2ccccc2OCc2cc(=O)n3ccccc3n2)cc1C	.	?	14%	1%	.	?
COc1ccc(-c2cc(C(=O)N3CCN(C(=O)c4ccccc4F)CC3)[nH]n2)cc1	?	-5%	-10%	0%	7%	17%
CCc1cccc(-n2c(=O)c3cccnc3n2CC(=O)Nc2ccc(OC)c(Cl)c2)c1	8.2µM*	15%[57.1 µM]	6%	4%	.	17%[57.1 µM]
Cc1c(C(C)C)c(=O)n(-c2ccc(S(=O)(=O)NCc3ccccc3)cc2)n1C	7.3µM*	3%[57.1 µM]	-7%	0%	-1%	8%[57.1 µM]
CCc1cccc(C)c1NC(=O)c1ccoc1C	2%	-1%	-1%	0%	2%	20µM*
CCN(CC)C(=O)N1CCN(C)CC1	13µM*	-2%	16%	0%	5%	7%
COc1ccc2c(c1)Oc1ncn(CCN3CCOCC3)c(=N)c1C2c1ccc(OC)c(OC)c1 (centres undefined)	5%	.	1%	.	.	.
COC(=O)c1c(NC(=O)CS(=O)(=O)c2ccc(C)cc2)sc2c1CCCC2	.	-9%[57.1 µM]	0%	-1%	.	8%[57.1 µM]
CC(=O)N1c2ccc(S(=O)(=O)NCCC(=O)Nc3ccc(OC(F)(F)F)cc3)cc2CC1C (centres undefined)	18µM*	-12%	-7%	2%	10%	-4%
CN(C(=O)COC(=O)c1nc(Cl)c(Cl)c(Cl)c1Cl)C1CCS(=O)(=O)C1 (centres undefined)	-24%	8%[57.1 µM]	?	13µM*	6%	14µM*
O=C(Nc1cccnc1Cl)c1cc(-c2ccco2)on1	?	15%[57.1 µM]	1%	10µM*	-2%	8%[57.1 µM]
COc1ccc(CN(Cc2ccccc2)C(=O)C2CC2)cc1COc1ccc(NC(C)=O)cc1	21µM*	-16%	-10%	.	.	-21%
COc1ccc(NS(=O)(=O)c2ccc3c(c2)[C@H]2C=CC[C@H]2[C@@H](c2ccc(C(=O)O)cc2)N3)cc1	0%	0%	-14%	0%	-1%	?
CC(/C=N/n1c(-c2cc(C)[nH]n2)n[nH]c1=S)=C\c1ccco1	-9%	-1%[57.1 µM]	-12%	5%	4%	?
CC1(C)CC(=O)c2cc(-c3nc(-c4ccc(F)cc4)cs3)c(=O)[nH]c2C1	11%	-1%	2%	0%	.	13%
COc1ccc(-c2csc(NC(C)=O)n2)cc1OC	11%	10%[57.1 µM]	-3%	3%	0%	18%[57.1 µM]
CN(C)CCNC(=O)c1cccc2nc3cccc(F)c3nc12	4.6µM*	-17%	10µM*	0%	.	-20%
SMILES	Nrf2 inh	TrxR1 substrate	A549 tox	Nrf2 activator	GALK inhibitor	rTrxR1 inhibitor
CN(C)S(=O)(=O)c1ccc(C(=O)Nc2nc(-c3cc4ccccc4o3)cs2)cc1	6.5µM*	5%	-18%	0%	2%	-8%
Cc1occc1C(=O)N(C)Cc1nc(-c2ccc(Cl)cc2)no1	21µM*	-3%[57.1 µM]	?	4%	4%	-7%[57.1 µM]
Cc1nn(Cc2cccc(F)c2)c(C)c1NC(=O)c1ccc(COc2ccccc2Cl)cc1	10µM*	-5%	?	0%	-3%	13%
O=C(CCCN1C(=O)/C(=C/c2cccc(Br)c2)SC1=S)Nc1cccnc1	?	-1%[57.1 µM]	?	?	-1%	2%[57.1 µM]
COc1ccc(NC(=O)CSc2nc3sc(C)cc3c(=O)n2C)c(OC)c1	18µM*	7%[0.0914 µM]	-11%	-1%	-2%	20%[57.1 µM]
CCOC(=O)c1ccc(N2C(=O)c3[nH]nc(-c4ccc(C)cc4)c3C2c2ccc(O)cc2)cc1 (centres undefined)	21µM*	-3%	-25%	-2%	.	10%
C/C(=N\Nc1nccnc1Cl)c1ccc(Cl)c(Cl)c1	?	-3%[57.1 µM]	2%	14µM*	6%	-8%[57.1 µM]
O=C(Nc1ccc2nc(-c3ccco3)c(-c3ccco3)nc2c1)N1CCCCCC1	-18%	34%	0%[1.84 µM]	25%	-2%	1.8µM*
O=C(Nc1cccc(-c2nnc(-c3ccco3)o2)c1)C(c1ccccc1)c1ccccc1	21µM*	4%	-26%	0%	4%	11%
COc1ccc(/C=C(/C#N)C(=O)Nc2ccccc2C)cc1C(=O)O	-15%	-22%	0%	3%	0%	-25%
Nc1ccc(S(=O)(=O)N2CCN(S(=O)(=O)c3ccc4c(c3)OCCO4)CC2)cc1	4%	.	3%	.	.	.
O=C(/C=C/c1ccc([N+](=O)[O-])cc1)Oc1ccc(/C=N/NC(=O)c2ccncc2)cc1	8%	-5%	-9%	1%	-9%	35µM*
CCc1noc(C)c1C(=O)Nc1nc(-c2ccc(OC)cc2OC)cs1	8.2µM*	-2%[57.1 µM]	-3%	0%	.	1%[57.1 µM]
Brc1ccc(-c2nnc(-c3cccnc3)c3conc23)cc1	20%	3%	-2%	7.1µM*	.	-14%

Screening results (PubChem BioAssay)
